About 13,000 (27%) of roughly 48,000 compounds showed an effect of 50% or more. The list shows a part of the results.
Tested on: Wolbachia pipientis
Experiment: Anti-Wolbachia Cell-Based Screen
Format: functional
Set-up: scale not given: in the data most compounds retested in dose-response had high values
Details: 5 µM

Compound	Percent Effect [%]
O=C1CCSCC(C(=O)N2CCN(C3CCCCC3)CC2)N1 (stereo not drawn)	2.707
NC(=O)C1CCN(CCc2ccc(NCc3ccsc3)cc2)CC1	-14.27
Cc1nc(CN2CCCC2c2noc(C(C)C)n2)oc1C (stereo not drawn)	98.12
CC(C)n1cc(CN2CCCN(C(=O)c3ccoc3)CC2)cn1	-9.039
Cc1cc(C)n(C2CN(CC(O)c3ccc4c(c3)OCO4)C2)n1 (stereo not drawn)	-2.648
Cc1nn(C(C)C)c(C)c1S(=O)(=O)Nc1cccc(C(=O)O)c1	0.846
CCCc1nc(C)cc(N2CCC3(CCC(=O)N(C4CC4)C3)CC2)n1	-0.6506
CCc1ccc(-c2ncc3c(n2)N(C)CCN(CCN(C)C)C3=O)cc1	95.82
Cc1nnc([C@H]2C[C@H]3OCC[C@H]3N(S(=O)(=O)C3CC3)C2)o1	7.121
O=C(C1CCC2(CCN(c3ncccn3)CC2)CO1)N1CCCC1 (stereo not drawn)	10.33
O=C(CC1CC1)N1CCC2(COCc3cnc(-c4ccccc4)nc32)C1 (stereo not drawn)	-2.156
COC1CCN(CCNc2ncc(Br)cc2C)CC1	16.05
CC(C)COc1ccccc1C(N)CC(C)C (stereo not drawn)	3.721
O=C(O)C(F)(F)F.O=C(c1cnccn1)N1CCOC2(CCN(Cc3ccsc3)CC2)C1	-59.08
COc1c(CNCc2ccccc2CN2CCOCC2)c(C)nn1C	9.735
CS(=O)(=O)NCC(=O)N[C@H]1CN(c2cnccn2)C[C@@H]1C1CC1	0.2443
CC(C)C(C)(C#N)NC(=O)Cn1nnc(-c2cc3ccccc3o2)n1 (stereo not drawn)	-0.9006
CCN(Cc1ccncc1)c1cc(C2CCNCC2)nc(C)n1	95.16
CCc1nn(C)c(Cl)c1CN1C[C@H](NC(=O)CCO)[C@@H](C(C)C)C1	-7.141
CN(C)C(=O)N1CCN(Cc2nc3ccccc3[nH]2)[C@H]2CS(=O)(=O)C[C@H]21	-17.35
COC(=O)c1ccc2ccn(CC3CCCN(C)C3)c(=O)c2c1 (stereo not drawn)	-29.85
CCN1CCC(N2C[C@@H](C(=O)O)[C@H](c3cccc(OC)c3)C2)CC1	12.25
O=C1NC2(CCN(Cc3ccccc3Cl)CC2)CC1c1ccccc1 (stereo not drawn)	14.18
CC(C)Cc1cc(CNC(=O)c2cccc3c2OCC3)no1	-12.78
CC(C)n1cnnc1CNC(=O)CCCOc1ccccc1Cl	-21.75
CCCn1cc(Cl)c(C(=O)N2C[C@@H](O)[C@H](NC(C)=O)C2)n1	135.9
CN(CCCOc1ccccc1)Cc1nccn1C	-7.331

Compound	Percent Effect [%]
N#CC(NC(=O)CCC(=O)NC1CCCC1)c1ccc(F)cc1F (stereo not drawn)	-15.9
CN(C)C(=O)CN1C(=O)CCC12CCN(Cc1cccs1)CC2.O=C(O)C(F)(F)F	103.6
CC(C)Oc1cccc(C(O)CNC(=O)CCc2ccncc2)c1 (stereo not drawn)	-6.251
Cc1cnc(CNC(=O)[C@@]23CCO[C@@H]2CCNC3)cn1.O=C(O)C(F)(F)F	84.34
Cc1oc(C(=O)Nc2ccccc2F)cc1S(N)(=O)=O	99.25
CN(C)c1nccc(N(C)Cc2ncnn2C)n1	4.507
O=C(O)C(F)(F)F.O=C(c1n[nH]c2c1CCN(Cc1nccs1)C2)N1CCCC1	1.297
CCn1ncc2c1C(COC)N(C(=O)c1ccc3c(c1)OCO3)CC2.O=C(O)C(F)(F)F (stereo not drawn)	10.43
CCSc1ccc(C(=O)N2CC[C@](O)(CC)[C@H](O)C2)s1	107.9
CN(C)c1cc(CNC(=O)Nc2ccc(F)cc2)ccn1	2.745
Cc1ccccc1OC1CCN(C(=O)CNC(=O)N(C)C)CC1	13.16
O=C(NCC1CC1)[C@@H]1CCO[C@@H]2CCN(Cc3ccc(F)cc3)C[C@H]21.O=C(O)C(F)(F)F	-1.927
Cc1ccc(-c2nc(C(=O)N(C)CC(=O)N3CCCC3)cs2)c(C)c1	2.536
Cc1cc(C)n(C(=O)c2cn(C)nc2S(=O)(=O)N2CCSCC2)n1	-0.316
Cc1nn(C)c(N2CCOCC2)c1CNCc1ccccc1CO	115.8
CCn1nnnc1-c1cccc(NC(N)=O)c1	11.47
COC(=O)c1cccc(C2CNCCN2C(C)=O)c1 (stereo not drawn)	103.9
COCCN(Cc1ccccc1C)c1nc(C)nc2oc(C)nc12	9.543
CC/C=C(/C)C(=O)N1CCN(C2=NCC(C)S2)CC1 (stereo not drawn)	-1.897
Cn1cc(CNC2CCS(=O)(=O)C2)c(-c2cc3ccccc3o2)n1 (stereo not drawn)	-8.31
CNC(=O)Cc1ccccc1NC(=O)C1CCN(C2CCCCC2)C1 (stereo not drawn)	-1.289
COc1ccc(CCC2CCCCN2)cc1OC (stereo not drawn)	89.4
CCN(C)CC(=O)N1CCc2nc(NC)nc(C(=O)N3CCCC3)c2C1	92.7
CC(C)(C)CN(CCC#N)C(=O)Nc1cccc(N2CCNC2=O)c1	7.726
CCO[C@@H]1C[C@H]2CN(S(=O)(=O)c3cccs3)CCN2C1.O=C(O)C(F)(F)F	-4.424
CCOC(=O)CCCN1CCCC(C(=O)Nc2ccc(Cl)cn2)C1 (stereo not drawn)	-9.707

From ChEMBL document CHEMBL3988442, “University of Dundee, Small-Polar-MMV Screening Library” (2021)
